“And” between values parts separate entries of the source, which are not always exact repeats. Identical values can stand only once. Inconclusive results are not listed. Some structures have more than one record in an assay (separate samples or runs), and their calls can disagree. The source made the active and inactive calls. Unless noted, the call rests on the fitted dose curve; in most records, active means well fitted curve in the direction sought with a large enough effect in the repeat runs; inconclusive means weak or mixed curves; inactive means no such curve, though single readings can be large; an effect the other way counts as inactive or inconclusive.
What was measured:
[1] = qHTS assay to identify small molecule agonists of the hypoxia (HIF-1) signaling pathway - cell viability counter screen (AID 1224844; calls by dose curve; further: nearly all actives have a fitted effect of over 50% in size; further: potency means the concentration at half of the fitted maximal effect)
Method in brief: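 HRE-bla ME-180 cells, 2,000/well in 0.5% dialyzed FBS medium, treated 17 h at 37C with compounds. Viability read in the same wells as the bla reporter, by CellTiter-Glo luminescence after 30 min at room temperature.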

[2] = qHTS assay to identify small molecule agonists of H2AX (AID 1224845; active means well fitted activation curve with a large enough effect in the signal ratio in the repeat runs, not every such curve was filed as active; the % refers to the signal ratio; further: potency means the concentration at half of the fitted maximal effect)
Method in brief: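 Wild-type CHO-K1 cells plated overnight, then exposed 3 hr at 37C to compounds at 15 concentrations (0.76% DMSO). Lysed, then HTRF anti-pH2AX(S139)-cryptate/anti-H2AX-d2 detection after 24 hr at room temperature; emissions 665 and 620 nm.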

[3] = qHTS assay to identify small molecule agonists of H2AX - cell viability counter screen (AID 1224847; calls by dose curve; further: nearly all actives have a fitted effect of over 30% in size; further: potency means the concentration at half of the fitted maximal effect)
Method in brief: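 Read-out: CellTiter-Glo luminescence, 30 min RT. Cells: wild-type CHO-K1, 1000/well, 10% FBS, plated overnight at 37C. Treatment: 15 concentrations, 3 hr, 37C, 0.76% DMSO.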

[4] = qHTS assay to identify small molecule antagonists of the estrogen related receptor (ERR) signaling pathway from Tox21 library (AID 1224848); further: nearly all actives have a fitted effect of over 50% in size; further: potency means the concentration at half of the fitted maximal effect
Method in brief: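 Screening used an ERR reporter line supplied by NTP, exposed for 18 h at 37 C to library compounds delivered in DMSO. Signal was luciferase luminescence developed with ONE-Glo at room temperature for 30 min.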

[5] = qHTS assay to identify small molecule agonists of the estrogen related receptor (ERR) signaling pathway from Tox21 library (AID 1224849; calls by dose curve; further: nearly all actives have a fitted effect of over 15% in size); conditions: ERR reporter cell line, ONE-Glo luciferase, 18 h
Method in brief: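 ERR reporter cells (NTP line) pre-incubated 6 hours at 37 C, then exposed to compounds for 18 hours at 37 C. ONE-Glo luciferase luminescence was read after 30 minutes at room temperature.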

[6] = qHTS RealTime-Glo MT Cell Viability Assay in HepG2 cells - 24 hour (AID 1224867); further: nearly all actives have a fitted effect of over 50% in size; further: potency means the concentration at half of the fitted maximal effect
Method in brief: (§1)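 Tox21 10K library screened in qHTS format on HepG2 cells carrying RealTime-Glo reagents. Compounds were added after a 5 h preincubation, and the luminescent signal from continuous culture was measured repeatedly during 40 h treatment.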

[7] = A CellTox Green Cytotoxicity Assay to monitor cytotoxicity in HEK293 cells - 0 hour (AID 1224869); further: nearly all actives have a fitted effect of over 50% in size
Method in brief: (§2)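 HEK293 cells, 600/well, were preincubated 5 hours and then exposed to compounds at 37 C for up to 40 hours. A cell-impermeant cyanine dye staining dead-cell DNA was read by fluorescence at 0, 8, 16, 24, 32 and 40 h time points.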

[8] = A CellTox Green Cytotoxicity Assay to monitor cytotoxicity in HEK293 cells - 40 hour (AID 1224871); further: nearly all actives have a fitted effect of over 45% in size; further: potency means the concentration at half of the fitted maximal effect
Method in brief: as §2

[9] = qHTS RealTime-Glo MT Cell Viability Assay in HEK293 cells - 16 hour (AID 1224872)
Method in brief: (§3)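 Luminescence generated by NanoLuc from substrate produced by living HEK293 cells served as the viability signal. Each value reflects the reading at its stated time point during continuous 40 h compound exposure at 37 C.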

[10] = qHTS RealTime-Glo MT Cell Viability Assay in HepG2 cells - 8 hour (AID 1224873); further: nearly all actives have a fitted effect of over 55% in size; further: potency means the concentration at half of the fitted maximal effect
Method in brief: (§4)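 HepG2 cells mixed with RealTime-Glo MT reagents (NanoLuc plus cell-permeant prosubstrate) were seeded at 600 cells/well, incubated 5 h at 37 C/5% CO2, then pinned with compounds in DMSO; nonlytic luminescence tracked viability during 40 h treatment.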

[11] = qHTS RealTime-Glo MT Cell Viability Assay in HEK293 cells - 40 hour (AID 1224874); conditions: RealTime-Glo luminescence; max response: stronger effect = lower value; further: nearly all actives have a fitted effect of over 50% in size; further: potency means the concentration at half of the fitted maximal effect
Method in brief: (§5)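 600 cells/well were plated with the nonlytic NanoLuc/prosubstrate reagent, pre-incubated 5 h, then given 23 nL of compound in DMSO. Incubation at 37 C for 40 h, with luminescence from viable-cell-reduced substrate read repeatedly from 0 h.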

[12] = A CellTox Green Cytotoxicity Assay to monitor cytotoxicity in HEK293 cells - 24 hour (AID 1224875); further: nearly all actives have a fitted effect of over 45% in size; further: potency means the concentration at half of the fitted maximal effect
Method in brief: as §2

[13] = A CellTox Green Cytotoxicity Assay to monitor cytotoxicity in HepG2 cells - 16 hour (AID 1224876); further: nearly all actives have a fitted effect of over 45% in size; further: potency means the concentration at half of the fitted maximal effect
Method in brief: (§6)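 HepG2 cells, 600/well, preincubated 5 h with CellTox Green dye, then exposed to Tox21 compounds in DMSO at 37 C for up to 40 h. Dead-cell DNA fluorescence read at the indicated time point.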

[14] = qHTS RealTime-Glo MT Cell Viability Assay in HepG2 cells - 32 hour (AID 1224877); further: nearly all actives have a fitted effect of over 55% in size; further: potency means the concentration at half of the fitted maximal effect
Method in brief: as §1

[15] = A CellTox Green Cytotoxicity Assay to monitor cytotoxicity in HepG2 cells - 40 hour (AID 1224879); further: nearly all actives have a fitted effect of over 40% in size; further: potency means the concentration at half of the fitted maximal effect
Method in brief: as §6

[16] = qHTS RealTime-Glo MT Cell Viability Assay in HEK293 cells - 0 hour (AID 1224880); further: top concentration of the series differs between compounds; nearly all actives have a fitted effect of over 45% in size
Method in brief: as §5

[17] = qHTS RealTime-Glo MT Cell Viability Assay in HEK293 cells - 32 hour (AID 1224868); further: nearly all actives have a fitted effect of over 50% in size; further: potency means the concentration at half of the fitted maximal effect
Method in brief: as §3

[18] = qHTS RealTime-Glo MT Cell Viability Assay in HepG2 cells - 40 hour (AID 1224870); further: nearly all actives have a fitted effect of over 50% in size; further: potency means the concentration at half of the fitted maximal effect
Method in brief: as §4

[19] = A CellTox Green Cytotoxicity Assay to monitor cytotoxicity in HepG2 cells - 24 hour (AID 1224878); further: nearly all actives have a fitted effect of over 45% in size; further: potency means the concentration at half of the fitted maximal effect
Method in brief: as §6

[20] = qHTS assay to identify small molecule agonists of the hypoxia (HIF-1) signaling pathway (AID 1224846; active means well fitted activation curve with a large enough effect in the signal ratio in the repeat runs, not every such curve was filed as active; the % refers to the signal ratio)
Method in brief: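 HRE-bla ME-180 beta-lactamase reporter cells in medium with 0.5% dialyzed FBS, pre-incubated 5 h then exposed to compounds 17 h at 37C, 5% CO2; reporter induction read with CCF4-AM FRET substrate.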
On the % scale 0 is the no-effect control and ±100 the full control effect.

CN(C)CCOC(C)(c1ccccc1)c1ccccn1 (stereo unspecified)
inactive: Potency [1] | Potency [2] | Potency [3] | Potency [4] | activity change, positive = activation ([5]; at 42.5 µM (top of the series)) 0.337% | activity change, positive = activation ([5]; at 92.4 µM (top of the series)) 3.01% and -2.07% | Potency [6] | Potency [7] | Potency [8] | Potency [9] | Potency [10] | max response [11] 2.62% and -0.138% and 6.89% | Potency [12] | Potency [13] | Potency [14] | Potency [15] | Potency [16]

CC12CCC(CC1)C(C)(C)O2
inactive: Potency [1] | Potency [2] | Potency [3] | Potency [17] | Potency [7] | Potency [18] | Potency [8] | Potency [9] | Potency [10] | max response [11] -1.4% and 0.858% and 5.76% | Potency [12] | Potency [14] | Potency [19] | Potency [15] | Potency [16]

Cc1cc(C)nc(NS(=O)(=O)c2ccc(N)cc2)n1
inactive: Potency [1] | Potency [2] | Potency [3] | Potency [6] | Potency [17] | Potency [7] | Potency [18] | Potency [8] | Potency [9] | Potency [10] | max response [11] -37.4% and -3.88% and 7.67% | Potency [12] | Potency [14] | Potency [15] | Potency [16]

NC(=O)c1cccnc1
inactive: Potency [1] | Potency [2] | outcome [20] | Potency [3] | Potency [6] | Potency [17] | Potency [7] | Potency [18] | Potency [8] | Potency [10] | max response [11] 9.96% and -1.91% and 6.24% | Potency [12] | Potency [14] | Potency [15] | Potency [16]

CCCCCCCCCCCC[N+](C)(C)Cc1ccccc1
active: Potency [1] 53.9 µM | Potency [3] 98.8 µM and 110 µM and 49.2 µM | Potency [6] 12.1 µM and 21.2 µM and 8.49 µM | Potency [17] 3.4 µM and 2.99 µM and 2.13 µM | Potency [18] 8.54 µM and 16.8 µM and 6.74 µM | Potency [8] 42.8 µM and 47.4 µM and 23.9 µM | Potency [10] 48 µM and 53.2 µM and 26.8 µM | Potency [11] 1.91 µM and 2.12 µM and 1.9 µM | Potency [12] 42.8 µM and 47.4 µM and 23.9 µM | Potency [13] 21.5 µM and 26.7 µM and 19 µM | Potency [14] 9.58 µM and 18.9 µM and 6.74 µM | Potency [15] 13.5 µM and 18.9 µM and 8.49 µM
inactive: Potency [2] | Potency [7] | Potency [16]

O=C1O[C@H]([C@@H](O)CO)C(O)=C1O
inactive: Potency [1] | Potency [2] | outcome [20] | Potency [3] | Potency [6] | Potency [17] | Potency [7] | Potency [18] | Potency [8] | Potency [9] | Potency [10] | max response [11] 5.34% [middle of 5 runs] | Potency [14] | Potency [15] | Potency [16]

CC(=O)Nc1c(I)c(NC(C)=O)c(I)c(C(=O)O)c1I
inactive: Potency [1] | Potency [2] | Potency [3] | Potency [6] | Potency [7] | Potency [8] | Potency [10] | max response [11] 8.14% and 7% and 2.59% | Potency [12] | Potency [14] | Potency [15] | Potency [16]

CC(=O)C(=O)O
inactive: Potency [1] | Potency [2] | Potency [3] | Potency [6] | Potency [7] | Potency [8] | Potency [10] | max response [11] -1.91% and -9.51% and -2.01% | Potency [12] | Potency [14] | Potency [15] | Potency [16]

C1CCC(C(CC2CCCCN2)C2CCCCC2)CC1 (stereo unspecified)
active: Potency [2] 6.95 µM | Potency [3] 55.2 µM | Potency [4] 29.8 µM | Potency [8] 16.9 µM | Potency [10] 21.3 µM | Potency [11] 10.7 µM | Potency [12] 21.3 µM | Potency [13] 12 µM | Potency [14] 5.35 µM | Potency [19] 9.52 µM | Potency [15] 5.35 µM
inactive: activity change, positive = activation ([5]; at 42.5 µM (top of the series)) -54.8% | Potency [7]

CC1(C)O[C@@H]2C[C@H]3[C@@H]4CCC5=CC(=O)C=C[C@]5(C)[C@@]4(F)[C@@H](O)C[C@]3(C)[C@]2(C(=O)CO)O1
inactive and 9.52 µM (active): Potency [8]
inactive: Potency [2] | Potency [3] | Potency [4] | activity change, positive = activation ([5]; at 42.5 µM (top of the series)) -6.5% | activity change, positive = activation ([5]; at 92.4 µM (top of the series)) -23.9% and -13.8% | Potency [6] | Potency [17] | Potency [7] | Potency [10] | max response [11] -22.1% and -11.6% and -2.14% | Potency [14] | Potency [19] | Potency [15] | Potency [16]

Cc1ncc([N+](=O)[O-])n1C
inactive: Potency [2] | Potency [3] | Potency [4] | activity change, positive = activation ([5]; at 42.5 µM (top of the series)) 5.13% | activity change, positive = activation ([5]; at 92.4 µM (top of the series)) 5.9% and -0.499% | Potency [6] | Potency [7] | Potency [8] | Potency [9] | Potency [10] | max response [11] 6.42% and -0.882% and 0.401% | Potency [12] | Potency [13] | Potency [14] | Potency [19] | Potency [15] | Potency [16]

From PubChem BioAssay (Tox21)
